The subject of test [1] is Human papillomavirus type 1a protein E7 (residues 44-93). Kind of test: small molecules binding HPV E7 44-93 – biochemical, small-molecule microarray, residues 44-93, 635 nm fluorescence, primary screen (AID 1108).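 Also: E7 fragment applied at 1 µg/mL in TBST for 1 h at 4 C; score combines spot fluorescence with its signal to noise ratio.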 The following applies: fluorescence 635 nm, higher = more signal.
The nature of test [2]: hepatitis C replication reporter changes, two-sided – Huh7 cells, luciferase reporter, HCV replication inhibitor project, primary screen (AID 1109).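 Also: huh7 hepatoma cells harbouring a luciferase neomycin HCV replicon reporter; luciferase luminescence as measure of HCV replicon replication; test concentration not given here.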 The conditions noted are these: Huh7 HCV replicon luciferase reporter, 48 h; higher = more signal. Background: Reporter assays use an easily measured gene product as a stand-in for the process of interest.
Test [3] addresses Left-right determination factor 2 (Homo sapiens) (UniProt O00292). The experiment in a line: small molecules binding LEFTY2 protein – biochemical, small-molecule microarray, 635 nm fluorescence scan, primary screen (AID 1110). The following applies: higher = more signal.
For test [4], the target named is Calmodulin-1 (Homo sapiens) (UniProt P0DP23). Kind of test: small molecules binding calmodulin-1 with EGTA – biochemical, small-molecule microarray, Cy5-labelled CALM1, profiling panel (AID 1111).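 Also: labelled calmodulin applied in Tris saline Tween buffer holding calcium plus EGTA and DTT.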 The following applies: Cy5-CALM1 binding fluorescence, higher = more signal.
Test [5] has the same target. The experiment in a line: small molecules binding Ca-loaded calmodulin-1 – biochemical, small-molecule microarray, Cy5-labelled CALM1, plus calcium, artefact control for SMM control-protein annotation, profiling panel (AID 1112).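 Also: score merges spot fluorescence with signal to noise from triplicate slides.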 The following applies: Cy5-CALM1 binding fluorescence, higher = more signal.
Test [6] is described as follows: probe aWnt5a binding to arrayed compounds – biochemical, biotinylated probe, 635/667 nm fluorescence, primary screen (AID 1113).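 Also: score merges 667 nm fluorescence intensity with signal-to-noise per printed feature.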 The conditions noted are these: small-molecule microarray, higher = more signal.
Test [7] in a line: probe aShh binding to arrayed compounds – biochemical, biotinylated probe, 635/667 nm fluorescence, primary screen (AID 1114).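 Also: probe is biotin-labelled aShh protein from a stem cell growth factor screen; measures binding of labelled protein to compounds printed on the slide; score merges feature fluorescence at 667 nm with signal-to-noise.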 The following applies: small-molecule microarray, higher = more signal.
Test [8] is described as follows: probe aNog binding to arrayed compounds – biochemical, biotinylated probe, 635/667 nm fluorescence, primary screen (AID 1115).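 Also: probe is biotinylated aNog protein used at 0.15 µg/mL for 1 h at 4 C; z-score combines 667 nm fluorescence of each spot with its signal to noise.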 The following applies: small-molecule microarray, higher = more signal.
For test [9], the target named is Torsin-1A-interacting protein 1 (Homo sapiens) (UniProt Q5JTV8). Kind of test: compound microarray binding of lysate hLAP1 – cell lysate, small-molecule microarray, COS7 lysate, 635/667 nm fluorescence, primary screen (AID 1116). The following applies: 635 nm fluorescence, higher = more signal.
Test [10] addresses Alpha-bungarotoxin (Bungarus multicinctus) (UniProt P60615). Kind of test: compounds binding labelled alpha-BTX control protein – biochemical, small-molecule microarray, Alexa647 label, 635/667 nm fluorescence, artefact control for SMM control protein annotation, profiling panel (AID 1117). The conditions noted are these: alpha-BTX-A647 binding fluorescence, higher = more signal.

The target in the next test is Albumin (Bos taurus) (UniProt P02769). The experiment in a line: compounds binding labelled BSA control protein – biochemical, small-molecule microarray, Alexa647 label, 635/667 nm fluorescence, artefact control for SMM control protein annotation, profiling panel (AID 1118).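 Also: score merges 667 nm emission intensity and signal-to-noise per printed compound spot.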 The following applies: BSA-A647 binding, fluorescence 635 nm, higher = more signal.
Test [11] in a line: probe aXIP binding to arrayed compounds – biochemical, NeuroSMM set, 635/667 nm fluorescence, primary screen (AID 1119).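 Also: probe is the protein aXip251-270 applied at 1 µg/mL to compound-printed slides; binding of probe to printed compounds measured as 667 nm fluorescence plus signal to noise.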 The following applies: small-molecule microarray, higher = more signal, called active from +8 up or from −8 down.
The nature of test [12]: probe aNOTCH3 binding on compound microarray – biochemical, small-molecule microarray, 635/667 nm fluorescence, primary screen (AID 1120).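 Also: probe is a biotin-tagged antibody raised against NOTCH3 rather than NOTCH3 protein; score merges spot fluorescence near 667 nm with spot signal to noise.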 The following applies: higher = more signal.
Test [13] is described as follows: probe aNOTCH2 binding on compound microarray – biochemical, small-molecule microarray, 635/667 nm fluorescence, primary screen (AID 1121).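 Also: score merges feature fluorescence read at 667 nm with its signal to noise.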 The conditions noted are these: higher = more signal.
Test [14] has as its target Carbonic anhydrase 2 (Homo sapiens) (UniProt P00918). The experiment in a line: compounds binding carbonic anhydrase 2 – biochemical, small-molecule microarray, Alexa647-labelled CAII, profiling panel (AID 1122). The conditions noted are these: CAII-A647 binding fluorescence, higher = more signal.
Test [15] in a line: COS7 lysate on small-molecule microarray, probe aHis, 635 nm (AID 1123).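 Also: z-score combines 667nm fluorescence intensity with signal-to-noise per printed compound spot.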 The conditions noted are these: COS7 cell lysate, fluorescence, higher = more signal.
Test [16] is described as follows: probe aLAP1 signal on lysate-treated microarray – cell lysate, small-molecule microarray, COS7 lysate, primary screen (AID 1124).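 Also: lysate comes from COS7 cells expressing LAP1 and is applied at 0.3 µg/mL; score merges spot fluorescence near 667 nm with signal-to-noise over triplicate slides.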 The conditions noted are these: probe aLAP1, fluorescence, higher = more signal.
Another test deals with Sam68 (KHDRBS1). Kind of test: compounds binding KHDRBS1 protein – biochemical, small-molecule microarray, 635 nm fluorescence, primary screen (AID 1125).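 Also: score merges 667 nm channel intensity with signal to noise over triplicate slides.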 The conditions noted are these: higher = more signal.
Test [17] has as its system Chordin-like protein 2 (CHRDL2). Kind of test: compounds binding chordin-like 2 – biochemical, small-molecule microarray, 635 nm fluorescence, primary screen (AID 1126).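 Also: printed compound slides probed with Chrdl2 protein at 4 µg/mL for 1 h at 4 C; score merges 667 nm emission intensity with signal to noise over three replicate slides.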 The following applies: fluorescence 635 nm, higher = more signal.
Test [18] concerns the target Concanavalin-A (Canavalia ensiformis) (UniProt P02866). The experiment in a line: compounds binding concanavalin A lectin – biochemical, small-molecule microarray, Alexa647 label, 635 nm, artefact control for SMM control protein annotation, primary screen (AID 1127).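 Also: z combines 667 nm emission intensity with signal-to-noise across three replicate slides.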 The conditions noted are these: ConA-A647 binding fluorescence, higher = more signal.

The structures appear in SMILES notation. Activity calls are given as the source filed them.

Albumin (Bos taurus), sequence (P02769 whole entry, looked up): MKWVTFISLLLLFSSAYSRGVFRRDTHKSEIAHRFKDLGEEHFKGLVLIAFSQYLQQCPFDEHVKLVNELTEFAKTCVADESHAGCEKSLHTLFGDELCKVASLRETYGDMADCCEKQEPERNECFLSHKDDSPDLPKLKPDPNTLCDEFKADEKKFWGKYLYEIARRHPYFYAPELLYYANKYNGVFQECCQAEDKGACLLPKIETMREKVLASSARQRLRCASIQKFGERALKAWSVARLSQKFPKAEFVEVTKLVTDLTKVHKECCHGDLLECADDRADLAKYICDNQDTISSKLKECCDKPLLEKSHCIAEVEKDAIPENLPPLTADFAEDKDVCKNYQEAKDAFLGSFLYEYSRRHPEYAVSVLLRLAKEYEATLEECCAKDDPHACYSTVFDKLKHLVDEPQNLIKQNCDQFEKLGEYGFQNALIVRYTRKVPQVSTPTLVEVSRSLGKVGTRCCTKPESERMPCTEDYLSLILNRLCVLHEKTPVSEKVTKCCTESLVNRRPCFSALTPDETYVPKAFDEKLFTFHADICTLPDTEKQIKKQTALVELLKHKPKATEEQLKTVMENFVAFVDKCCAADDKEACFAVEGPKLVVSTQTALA
Torsin-1A-interacting protein 1 (Homo sapiens), sequence (Q5JTV8 whole entry, looked up): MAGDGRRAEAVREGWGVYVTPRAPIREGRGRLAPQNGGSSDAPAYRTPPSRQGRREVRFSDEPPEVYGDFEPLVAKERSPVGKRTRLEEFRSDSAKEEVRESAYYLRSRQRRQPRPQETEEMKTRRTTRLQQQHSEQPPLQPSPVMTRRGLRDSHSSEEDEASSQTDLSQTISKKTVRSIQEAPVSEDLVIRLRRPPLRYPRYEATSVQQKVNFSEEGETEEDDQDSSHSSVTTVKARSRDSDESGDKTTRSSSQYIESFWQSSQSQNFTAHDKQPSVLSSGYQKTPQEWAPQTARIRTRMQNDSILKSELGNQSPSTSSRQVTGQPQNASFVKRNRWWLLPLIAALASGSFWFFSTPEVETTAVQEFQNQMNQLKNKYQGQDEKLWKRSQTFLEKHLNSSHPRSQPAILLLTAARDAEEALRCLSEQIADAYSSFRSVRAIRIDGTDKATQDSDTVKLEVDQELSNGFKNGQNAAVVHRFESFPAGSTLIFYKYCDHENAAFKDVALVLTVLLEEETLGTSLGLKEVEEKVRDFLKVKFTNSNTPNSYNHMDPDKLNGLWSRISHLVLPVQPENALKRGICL
Alpha-bungarotoxin (Bungarus multicinctus), sequence (P60615 whole entry, looked up): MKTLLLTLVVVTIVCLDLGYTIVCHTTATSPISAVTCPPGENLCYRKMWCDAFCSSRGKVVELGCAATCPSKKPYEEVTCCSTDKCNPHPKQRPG
Left-right determination factor 2 (Homo sapiens), sequence (O00292 whole entry, looked up): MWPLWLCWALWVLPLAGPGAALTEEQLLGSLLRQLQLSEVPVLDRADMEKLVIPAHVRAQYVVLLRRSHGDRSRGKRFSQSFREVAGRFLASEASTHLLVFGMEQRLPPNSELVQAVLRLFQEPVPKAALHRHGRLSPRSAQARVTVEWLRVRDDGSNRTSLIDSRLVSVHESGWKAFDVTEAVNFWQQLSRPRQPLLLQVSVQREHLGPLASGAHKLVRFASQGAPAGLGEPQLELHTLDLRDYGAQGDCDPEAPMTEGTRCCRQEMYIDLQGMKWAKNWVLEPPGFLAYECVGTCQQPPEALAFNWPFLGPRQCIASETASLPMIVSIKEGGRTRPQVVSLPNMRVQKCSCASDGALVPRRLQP
Concanavalin-A (Canavalia ensiformis), sequence (P02866 whole entry, looked up): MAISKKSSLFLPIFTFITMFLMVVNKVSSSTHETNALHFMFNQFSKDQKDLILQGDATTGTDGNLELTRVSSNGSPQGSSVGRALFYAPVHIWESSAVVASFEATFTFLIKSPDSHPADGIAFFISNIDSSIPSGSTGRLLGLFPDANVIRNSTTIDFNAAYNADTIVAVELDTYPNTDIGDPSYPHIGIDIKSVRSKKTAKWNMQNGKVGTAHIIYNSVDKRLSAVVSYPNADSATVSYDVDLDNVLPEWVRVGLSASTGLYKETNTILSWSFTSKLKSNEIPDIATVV

`[N-]=[N+]=NCc1ccccc1C[C@@]1(C(N)=O)N=C(c2ccc(OCCCO)cc2)O[C@@H]1c1ccccc1CN=[N+]=[N-]`: the composite z-score in [1] was 1.43; in [3] it was 0.144; in [4] it was 1.37; in test [5] it was 0.693; in [6], -0.0236; in [7], 0.19. Moreover, the composite z-score is 1.08 in test [8]; 0.623 in test [9]; 0.689 in [10]; 0.757 with Albumin (Bos taurus); 0.105 in test [12]; -0.0386 in test [13]. In addition, the composite z-score in [14] was 0.549; in [15], 1.5; in [16], 0.383; in the test on Sam68 (KHDRBS1), 1.29; in test [17], -0.464; in [18], 0.792. This compound returned a z-score in [2] of -1.55. The composite Z-score in test [11] is 1.22 (inactive).
As for `O=C(CS)NCCCCCCNC(=O)[C@H]1C[C@H]2C(=O)N[C@@H](Cc3ccccc3)C(=O)N2[C@H]1c1cccc(OCCO)c1`, the composite z-score in test [1] worked out at 1.37; in test [3], 1.23; in test [4] it was 1.79; in test [5] it was 0.0164; in test [6], 0.0066; in test [7], 0.676. The composite z-score in test [8] was 0.897; in test [9] it was 1.38; in test [10], 2.44; with Albumin (Bos taurus), -0.428; in test [12], 0.605; in test [13], -0.084. Besides, the composite z-score in test [14] turned out to be 0.684; in [15], 2.21; in [16], 0.519; with Sam68 (KHDRBS1), 1.29; in [17], 1.24; in [18], 0.892. Further, the z-score in [2] was -0.963. The composite Z-score in test [11] is 0.131 (inactive).
As to `CC=CC(O)C1C=CC2C(=O)N(C)C(=O)C2N1N1CCCCC1` (stereo not given), the composite z-score was 1.15 in test [1]; 0.364 in test [3]; 1.41 in test [4]; 0.127 in [5]; 0.0559 in test [6]; -0.151 in test [7]. Besides, the composite z-score was -0.39 in test [8]; 0.923 in test [9]; 1.1 in test [10]; 1.01 with Albumin (Bos taurus); 0.16 in [12]; 0.0701 in test [13]. In addition, the composite z-score in test [14] is 0.783; in test [15] it was 2.48; in test [16], 0.466; in the test on Sam68 (KHDRBS1) it was 1.27; in [17] it was -0.0061; in test [18], 0.915. This compound also displayed a z-score in [2] of 0.121. Further, the composite Z-score in test [11] was 0.298 (inactive).
For `C=CCOC(=O)[C@@H]1[C@H]2C(=O)O[C@H](c3ccccc3)[C@H](c3ccccc3)N2[C@H](c2ccc(OCCOC(=O)[C@H]3C[C@H]4C(=O)N[C@@H](CCCCN(C)C)C(=O)N4[C@H]3c3cccc(OCCO)c3)cc2)[C@@]12C(=O)Nc1ccc(I)cc12`, the composite z-score was 1.42 in test [1]; 0.724 in test [3]; 0.993 in test [4]; -0.069 in test [5]; -0.13 in test [6]; 0.123 in [7]. For the same compound, the composite z-score is -0.0863 in test [8]; 1.03 in test [9]; 2.07 in test [10]; -0.624 with Albumin (Bos taurus); 0.194 in test [12]; -0.14 in [13]. The composite z-score in test [14] stood at 0.507; in [15] it was 1.64; in test [16] it was 0.168; in the test on Sam68 (KHDRBS1), 1.25; in test [17], 0.798; in [18], 1.15. The compound further returned a z-score in [2] of -1.14. Besides, in [11], the composite Z-score was 0.204 (inactive).
In the case of `CC(C)C[C@@H]1NC(=O)[C@H]2C[C@@H](C(=O)NCCCCCC[N+](C)(C)C)[C@@H](c3cccc(OCCO)c3)N2C1=O`, the composite z-score in [1] is -0.209; in test [3], 0.538; in [4], -0.432; in test [5] it was -0.738; in test [6] it was -0.152; in [7], -0.0035. For the same compound, the composite z-score in test [8] is -0.378; in test [9], 0.501; in test [10], 0.0962; in the test with Albumin (Bos taurus) it was 0.107; in test [12], -0.0967; in test [13] it was -0.169. Moreover, the composite z-score in test [14] is 0.377; in test [15], 1.02; in test [16], 0.384; in the test on Sam68 (KHDRBS1), 0.374; in test [17], 0.964; in test [18], 0.869. The same compound returned a z-score in test [2] of 1.79. For the same compound, the composite Z-score in test [11] is 0.831 (inactive).
`CCCCC(CC)C(O)C1C=CC2C(=O)N(c3ccccc3)C(=O)C2N1Nc1ccc([N+](=O)[O-])cc1` (stereo not given): the composite z-score is 1.37 in [1]; 0.362 in test [3]; 1.68 in test [4]; -0.371 in [5]; -0.0519 in test [6]; -0.258 in test [7]. Besides, the composite z-score in test [8] was -0.623; in test [9], 0.513; in test [10] it was 1.27; in the test with Albumin (Bos taurus), 0.985; in test [12], 0.44; in [13], -0.161. Moreover, the composite z-score stood at 0.652 in [14]; 1.86 in test [15]; 0.914 in [16]; 1.31 with Sam68 (KHDRBS1); 0.0772 in test [17]; 1.18 in test [18]. The compound also yielded a z-score in test [2] of -0.127. Also, in [11], the composite Z-score was -0.189 (inactive).
